MLLE-PAM2 inh: blocks PAM2 peptide binding to the PABP1 MLLE domain. P11940. GST-MLLE / FITC-PAM2 fluorescence polarization. inhibition, % at 20 µM. actives 0.36% (n = 360,000). AID 588489; in the data active means inhibition above about 35%, passing the limit was not always enough
PHOSPHO1 inh: blocks human PHOSPHO1 phosphatase activity; recombinant PHOSPHO1, absorbance phosphatase assay; Q8TCT1; AID 1565; inhibition, % at 13.3 µM; actives 1.1% (n = 290,000); in the data active means inhibition above about 60%
Target sequence (Q8TCT1 whole entry, looked up): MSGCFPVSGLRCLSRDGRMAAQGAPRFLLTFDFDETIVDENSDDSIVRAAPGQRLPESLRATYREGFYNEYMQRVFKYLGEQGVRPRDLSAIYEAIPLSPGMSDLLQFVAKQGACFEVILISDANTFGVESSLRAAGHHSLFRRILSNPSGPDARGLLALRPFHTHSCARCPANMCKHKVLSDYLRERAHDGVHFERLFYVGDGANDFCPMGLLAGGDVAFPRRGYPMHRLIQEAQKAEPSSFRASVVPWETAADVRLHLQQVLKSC
HMGR II inh: inhibitors of class II HMG-CoA reductase from Enterococcus faecalis; purified E. faecalis HMGR, NADPH absorbance 340 nm kinetic; inhibition, % at 10 µM; actives 0.41% (n = 190,000); AID 1066;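 active means inhibition above a set limit, the median over all tested compounds plus 3 SD, cut at about 9.5% in these data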;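 further: enzyme runs in reverse so mevalonate oxidation gives rising NADPH absorbance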
PABP polyA inh: blocks human PABP binding to poly(A) RNA; calls only at 35 µM; actives 1% (n = 290,000); fluorescence polarization;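 further: calls also rest on retests at 20 µM and on dose response follow-up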
eIF4H FP inh: inhibitors of RNA binding by human eIF4H. eIF4H fluorescence polarization binding assay. inhibition, % at 35 µM. actives 0.94% (n = 290,000);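 further: calls also rest on retests at 20 µM and on dose response follow-up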
Hits are given with their value. Rows were chosen to be rich in hits. Some 2.4% of all compounds tested hit in one or more screens of this group. Unless noted, how the calls were made is not given here.

`COc1ccc(NC(=S)Nc2ccc(OC)cc2OC)c(OC)c1` gave MLLE-PAM2 inh inactive, PHOSPHO1 inh 64, HMGR II inh inactive, PABP polyA inh inactive and eIF4H FP inh inactive.
For CCC(=O)/C=C1/Sc2ccc(OC)cc2N1CCO the results were MLLE-PAM2 inh 45, PHOSPHO1 inh inactive, HMGR II inh inactive, PABP polyA inh inactive and eIF4H FP inh inactive.
For COc1ccc(OC)c(S(=O)(=O)NC(N)=NCCc2ccccc2OC)c1 the results were PHOSPHO1 inh inactive, HMGR II inh inactive, PABP polyA inh inactive and eIF4H FP inh inactive.
`O=C(CSc1nc2nn(-c3ccccc3)c(=O)c-2c2n1CCCCC2)Nc1ccc(OC(F)F)cc1` gave MLLE-PAM2 inh inactive.
COC(=O)CCC(=O)OC1(C)C(=O)C=C2C=C(C3CC3)N(Cc3ccco3)C=C2C1=O (stereo not given) was read as MLLE-PAM2 inh inactive, PHOSPHO1 inh inactive, PABP polyA inh active and eIF4H FP inh 88.
S=c1[nH]nc(CSCc2ccccc2Cl)n1-c1ccccc1 was read as MLLE-PAM2 inh inactive, PHOSPHO1 inh 105, HMGR II inh inactive, PABP polyA inh inactive and eIF4H FP inh inactive.
CC(=O)Nc1ccc(NC(=O)c2ccc(-c3ccc([N+](=O)[O-])cc3)o2)cc1 was read as MLLE-PAM2 inh inactive, PHOSPHO1 inh inactive, PABP polyA inh inactive and eIF4H FP inh 53.
`C=CCNC(=O)CSc1nc2cc(C(=O)OCC)ccc2n1CC` gave MLLE-PAM2 inh inactive, PHOSPHO1 inh inactive, HMGR II inh inactive, PABP polyA inh inactive and eIF4H FP inh inactive.
For CC(C)[C@H](NC(=O)N1CC(=O)Nc2ccccc21)C(=O)N1CCC[C@@H]1C(=O)O the results were MLLE-PAM2 inh inactive, PHOSPHO1 inh inactive, PABP polyA inh inactive and eIF4H FP inh inactive.
For CC1CCCCC1NC(=O)COC(=O)COc1ccccc1Cl (stereo not given) the results were MLLE-PAM2 inh inactive, PHOSPHO1 inh inactive, HMGR II inh inactive, PABP polyA inh inactive and eIF4H FP inh inactive.
CC(=O)Nc1ccc(-c2csc(NC(=O)C3CC(=O)N(c4ccc5c(c4)OCCO5)C3)n2)cc1 (stereo not given) was read as MLLE-PAM2 inh inactive, PHOSPHO1 inh inactive, PABP polyA inh active and eIF4H FP inh 60.
O=C(CCl)N(C1CCCC1)C1CCS(=O)(=O)C1 (stereo not given) was read as MLLE-PAM2 inh inactive, PHOSPHO1 inh inactive, PABP polyA inh inactive and eIF4H FP inh inactive.
`CCCOc1ccc(C(=O)NNC(=S)NC(=O)c2cc(-c3ccc(Cl)cc3)nc3ccccc23)cc1` gave MLLE-PAM2 inh 39.1, PHOSPHO1 inh inactive, HMGR II inh inactive, PABP polyA inh inactive and eIF4H FP inh inactive.
`N=C1C(c2ccccc2)=C(O)CN1c1cccc(S(=O)(=O)NCc2ccco2)c1` gave MLLE-PAM2 inh inactive, PHOSPHO1 inh inactive, PABP polyA inh inactive and eIF4H FP inh inactive.
Screening CCN1C(=O)/C(=C2\SC(=S)N(NC(=O)c3ccccc3O)C2=O)c2ccccc21 returned MLLE-PAM2 inh 39, PHOSPHO1 inh inactive, PABP polyA inh inactive and eIF4H FP inh inactive.
O=C(NN=C1CCCCCCCCCCC1)c1cccc(S(=O)(=O)N2CCOCC2)c1 was read as MLLE-PAM2 inh inactive, PHOSPHO1 inh inactive, HMGR II inh inactive, PABP polyA inh inconclusive and eIF4H FP inh inactive.
`CCN(CC)c1ccc(/C=N/NC(=O)CNC(=O)C2COc3ccccc3O2)c(O)c1` (stereo not given) gave MLLE-PAM2 inh inactive, PHOSPHO1 inh inactive, PABP polyA inh inactive and eIF4H FP inh inactive.
Screening COc1cc(/C=C2\SC(=Nc3ccccc3)N(CCc3c[nH]c4ccccc34)C2=O)ccc1OC(C)C(=O)O (stereo not given) returned MLLE-PAM2 inh inactive, PHOSPHO1 inh inactive, HMGR II inh inactive, PABP polyA inh inactive and eIF4H FP inh inactive.
For Cc1cccc2cc3c(nc12)SC(=NCC1CCCO1)N(Cc1ccco1)C3 (stereo not given) the results were MLLE-PAM2 inh inactive, PHOSPHO1 inh 74, HMGR II inh inactive, PABP polyA inh inactive and eIF4H FP inh inactive.
`C=C(C)CN(CC)C(=O)CSc1ccc(S(=O)(=O)N2CCN(C)CC2)cn1` gave MLLE-PAM2 inh inactive.
OCc1ccccc1SSc1ccccc1CO was read as MLLE-PAM2 inh 40.6.
`CCOC(=O)CSc1nc2c(sc(=S)n2-c2ccccc2OC)c(=O)n1Cc1ccco1` gave MLLE-PAM2 inh 38.2, PHOSPHO1 inh inactive, HMGR II inh inactive, PABP polyA inh inactive and eIF4H FP inh inactive.
`CCOC(=O)c1c(NC(=O)COC(=O)/C=C/c2ccccc2)sc(C(=O)NC)c1C` gave MLLE-PAM2 inh inactive.
`Nc1c(C(=O)C2CC2)sc2nc(-c3cccs3)cc(C(F)(F)F)c12` gave MLLE-PAM2 inh inactive, PHOSPHO1 inh inactive, HMGR II inh inactive, PABP polyA inh inactive and eIF4H FP inh 94.
O=C(/C=C/c1ccco1)Nc1scc(-c2ccccc2)c1C(=O)O was read as MLLE-PAM2 inh inactive, PHOSPHO1 inh inactive, PABP polyA inh active and eIF4H FP inh 79.
`CC(=O)CSc1nc2ccccc2s1` gave MLLE-PAM2 inh inactive, PHOSPHO1 inh inactive, HMGR II inh inactive, PABP polyA inh inactive and eIF4H FP inh inactive.
For CCc1noc(C)c1C(=O)Nc1nnc(CC(C)C)s1 the results were MLLE-PAM2 inh inactive.
O=C(NNC(=S)NC(=O)c1ccco1)c1ccc(NC(=O)c2ccccc2)cc1 was read as MLLE-PAM2 inh inactive, PHOSPHO1 inh 71, HMGR II inh inactive, PABP polyA inh inactive and eIF4H FP inh inactive.
`Cc1ccc2c(CN3CCCCC3)cc(=O)oc2c1C` gave MLLE-PAM2 inh inactive, PABP polyA inh inactive and eIF4H FP inh inactive.
Cc1ccc(NC(=O)CN2C(=O)S/C(=C\c3ccc(OCC(=O)O)c(Br)c3)C2=O)cc1 was read as MLLE-PAM2 inh inactive, PHOSPHO1 inh inactive, PABP polyA inh inactive and eIF4H FP inh inactive.
Screening O=C(O)c1ccccc1NCc1cccnc1 returned MLLE-PAM2 inh inactive.
Screening O=C(COc1ccc(C(=O)NCC2CCCO2)cc1)Nc1cccc(C(F)(F)F)c1 (stereo not given) returned MLLE-PAM2 inh inactive.
Screening CCOCCCn1c(=N)c(C(N)=S)cc2c(=O)n3cccc(C)c3nc21 returned MLLE-PAM2 inh inactive, PHOSPHO1 inh inactive, HMGR II inh inactive, PABP polyA inh active and eIF4H FP inh 87.
Screening COc1ccc(C)cc1N1CC(C(=O)Nc2ccccc2C(=O)NC2CC2)CC1=O (stereo not given) returned MLLE-PAM2 inh inactive.
`Cc1cc(Br)c(NC(=O)COC(=O)CC2CC3CCC2C3)c(Br)c1` (stereo not given) gave MLLE-PAM2 inh inactive.
